Data on nine molecules can be found in PubChem BioAssay (EPA / NIEHS).

For orientation: AC50 means the concentration giving half of the maximal activity seen.

The structures appear in SMILES notation. Records with an inconclusive call do not appear. Activity calls are given as the source filed them. Rule for the calls, unless noted: active = hit-call score of the fitted dose curve at least 0.9, where 1 is the maximum; inconclusive = response in the unintended direction; inactive = score below 0.9.

The nature of assay [1]: Tanguay_ZF_120hpf_BRAI_legacy: (Legacy) Oregon State University Tanguay Lab 120 Hour Post-fertilization zebrafish Assay for Brain Malformation (AID 2283641). The method, boiled down:
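Brain malformation in Tropical 5D zebrafish was recorded as a binary endpoint after static compound exposure from early development to 120 hpf at 28C. Activity was analysed against DMSO as negative control.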

Assay [2] in a line: Tanguay_ZF_120hpf_SOMI_legacy: (Legacy) Oregon State University Tanguay Lab 120 Hour Post-fertilization zebrafish Assay for Somite Malformation (AID 2283647). The method, boiled down: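 5D WT zebrafish; chorion removed 4 hpf; 1 embryo/well from 6 hpf; static exposure to 120 hpf, 28C, 0.64% DMSO final. Endpoint: somite malformation, binary, brightfield. Mortality excluded.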
Assay [3] is described as follows: Tanguay_ZF_120hpf_PFIN_legacy: (Legacy) Oregon State University Tanguay Lab 120 Hour Post-fertilization zebrafish Assay for Pectoral Fin Malformation (AID 2283648).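 Note: each larva judged yes or no for fin defect by brightfield with dead larvae skipped.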 The procedure, abridged:
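Tropical 5D wild-type embryos, dechorionated with pronase at 4 hpf, were placed singly in wells at 6 hpf and statically exposed until 120 hpf at 28C, sealed and dark, with 0.64% (vol/vol) final DMSO; pectoral fin malformation scored present/absent.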

A short description of assay [4]: Tanguay_ZF_120hpf_CIRC_legacy: (Legacy) Oregon State University Tanguay Lab 120 Hour Post-fertilization zebrafish Assay for Circulatory Malformation (AID 2283651). The method, boiled down: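 Using wild-type Tropical 5D zebrafish, we exposed dechorionated embryos from 6 to 120 hpf in embryo medium with 0.64% DMSO. Circulatory defects were scored as present or absent; 5uM trimethyltin chloride served as positive control.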

The nature of assay [5]: Tanguay_ZF_120hpf_SWIM_legacy: (Legacy) Oregon State University Tanguay Lab 120 Hour Post-fertilization zebrafish Assay for Swim Bladder Malformation (AID 2283654).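 Note: swim bladder malformation in each larva scored yes or no under brightfield.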 The method, boiled down:
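Dechorionated Tropical 5D wild-type embryos, placed singly from 6 hpf, were statically exposed at 28C to 120 hpf with 0.64% DMSO final; swim bladder malformation was scored present/absent by brightfield microscopy, gain of signal relative to DMSO controls.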

Assay [6] in a line: Tanguay_ZF_120hpf_NC_legacy: (Legacy) Oregon State University Tanguay Lab 120 Hour Post-fertilization zebrafish Assay for Notochord and Tail Malformation (AID 2283656). The method, boiled down: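 Dechorionated 5D zebrafish, 1/well from 6 hpf; static exposure to 120 hpf, 28C, sealed, dark; final DMSO 0.64% v/v. NC scored binary (present/absent); dead embryos not scored. Fit vs DMSO baseline, gain direction.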

Assay [7] is described as follows: Tanguay_ZF_120hpf_TR_legacy: (Legacy) Oregon State University Tanguay Lab 120 Hour Post-fertilization zebrafish Assay for Touch Response (AID 2283667). The method, boiled down: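 Tropical 5D wild-type zebrafish embryos were exposed statically in sealed, foil-covered plates at 28C until 120 hpf, with 0.64% (vol/vol) final DMSO. Touch response was scored as present or absent; embryos that died were not scored.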

Assay [8] is described as follows: Tanguay_ZF_120hpf_CFIN_legacy: (Legacy) Oregon State University Tanguay Lab 120 Hour Post-fertilization zebrafish Assay for Caudal Fin Malformation (AID 2283649). The procedure, abridged:
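Embryos were collected from Tropical 5D wild-type adults and dechorionated at 4 hpf. At 6 hpf each was exposed, one per well, at 0.64% DMSO and 28C. At 120 hpf fin morphology was scored; dead embryos were excluded.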

Assay [9] in a line: Tanguay_ZF_120hpf_PIG_legacy: (Legacy) Oregon State University Tanguay Lab 120 Hour Post-fertilization zebrafish Assay for Pigmentation Malformation (AID 2283650). The procedure, abridged:
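Tropical 5D wild-type zebrafish embryos, dechorionated with pronase at 4 hpf, were exposed singly from 6 hpf to 120 hpf statically at 28C in sealed, dark plates with 0.64% DMSO; pigmentation scored present/absent by brightfield microscopy, fitted against DMSO.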

Read-out in assay [10]: solute carrier (SLC22A6), SLC22A6 (gene 9356)
In words: LTEA_HepaRG_SLC22A6: Life Technologies and Expression Analysis (LTEA) Assay for solute carrier (SLC22A6) using HepaRG (AID 2283653; active = hit-call score of the fitted dose curve at least 0.9, where 1 is the maximum; inactive = score below 0.9). The settings on record: mRNA level, 48 h; actives raise or lower the signal. The method, boiled down: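 This endpoint tracks SLC22A6 mRNA induction or suppression in human HepaRG cultures after 48 h dosing, concentrations reaching 100 uM. Values derive from bidirectional fitting against DMSO controls.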

Assay [11] can be described thus: Tanguay_ZF_120hpf_TRUN_legacy: (Legacy) Oregon State University Tanguay Lab 120 Hour Post-fertilization zebrafish Assay for Truncated Body (AID 2283655). The procedure, abridged: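 5D wild-type larvae; pronase dechorionation; static exposure 6→120 hpf, 28C; DMSO 0.64% final; 5uM trimethyltin chloride positive control. Readout: presence/absence of truncated body, analyzed relative to DMSO.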

Read-out in assay [12]: solute carrier (SLC10A1), SLC10A1 (gene 6554)
In words: LTEA_HepaRG_SLC10A1: Life Technologies and Expression Analysis (LTEA) Assay for solute carrier (SLC10A1) using HepaRG (AID 2283657; active = hit-call score of the fitted dose curve at least 0.9, where 1 is the maximum; inactive = score below 0.9). As to conditions: mRNA level, 48 h; actives raise or lower the signal. The procedure, abridged:
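Differentiated HepaRG cells were plated 48 h, then exposed in serum-free induction medium for 48 h to 8 concentrations (top 100 uM, half-log steps, 0.5% DMSO). SLC10A1 mRNA was quantified by qRT-PCR normalized to ACTB, GAPDH, POLR2A; bidirectional fit versus DMSO.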

Read-out in assay [13]: matrix metalloproteinase-1 (MMP1), MMP1 (gene 4312)
Put plainly: LTEA_HepaRG_MMP1: Life Technologies and Expression Analysis (LTEA) Assay for matrix metalloproteinase-1 (MMP1) using HepaRG (AID 2283658; active = hit-call score of the fitted dose curve at least 0.9, where 1 is the maximum; inactive = score below 0.9). The settings on record: mRNA level, 48 h; actives raise or lower the signal. The procedure, abridged:
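Bidirectional concentration-response fitting relative to 0.5% DMSO gives the endpoint, derived from MMP1 mRNA levels (qRT-PCR) in human HepaRG cells treated 48 h with chemicals up to 100 uM.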

Read-out in assay [14]: Cytochrome P450 (CYP24A1_1), CYP24A1 (gene 1591)
In words: LTEA_HepaRG_CYP24A1_1: Life Technologies and Expression Analysis (LTEA) Assay for Cytochrome P450 (CYP24A1_1) using HepaRG (AID 2283671; active = hit-call score of the fitted dose curve at least 0.9, where 1 is the maximum; inactive = score below 0.9). As to conditions: mRNA level, 48 h; actives raise or lower the signal. The method, boiled down: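 HepaRG, 48 h exposure, 8-pt half-log series from 100 uM in 0.5% DMSO, duplicates. Readout: TaqMan qRT-PCR of CYP24A1 mRNA, housekeeping-normalized (ACTB/GAPDH/POLR2A). Bidirectional curve fit vs DMSO baseline.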

Assay [15] in a line: STM_H9_CystineISnorm_perc: Stemina devTOX quickPredict H9 human embryonic stem cell (hESC)-based Assay for Cystine (CYSS) Metabolite Biomarker, Normalized (AID 2283713; active = hit-call score of the fitted dose curve at least 0.9, where 1 is the maximum; inactive = score below 0.9). The method, boiled down: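 Secreted cystine was measured by UPLC-HRMS in H9 hESC medium after 72h compound exposure with 24-hourly replenishment. Values are standard-normalized areas relative to 0.1% DMSO.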

Assay [16] in a line: CCTE_Padilla_ZF_144hpf_TERATOSCORE: (Legacy) CCTE's 144 Hour Post-fertilization zebrafish Assay Teratoscore, Padilla Lab (AID 2283679; active = hit-call score of the fitted dose curve at least 0.9, where 1 is the maximum; inactive = score below 0.9;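 for AC50: zebrafish embryos with chorions exposed by immersion from 6-8 hpf to 5 dpf with daily renewal; teratogenicity score from eye scoring of death hatching and malformations at 144 hpf; higher score means more developmental defects relative to DMSO baseline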). The procedure, abridged: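 Larvae scored by eye at 144 hpf for death, hatching and malformations after a day in clean Hanks'. Before that, daily-renewed exposure at 80 uM (0.4% DMSO, 26C) from roughly 6-8 hpf through 5 dpf, 4 embryos per chemical.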

For assay [17], the system named is Thyroperoxidase (TPO), gene 54314. In words: CCTE_Simmons_AUR_rTPO: CCTE's Amplex UltraRed Assay for Thyroperoxidase (TPO) Inhibition, Simmons Lab (AID 2283662).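 Note: potency for loss of signal meaning inhibition of peroxidase activity.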 The method, boiled down:
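Rat thyroid microsomes (5 ug protein) with 25 uM Amplex UltraRed and 300 uM H2O2 in 200 mM phosphate buffer, 30 min at 37C in dark; fluorescence 544/590 nm. Eight concentrations, 5 nM–87.5 uM final, 0.5% DMSO, triplicate biological replicates.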

The nature of assay [18]: CCTE_Simmons_CellTiterGLO_HEK293T: Viability Assessment in CCTE's Assays for Thyroperoxidase (TPO) Inhibition, Simmons Lab (AID 2283665).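 For AC50: cells exposed to compound for 24 h before readout; actives reduce ATP signal below DMSO vehicle meaning cytotoxicity.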 The method, boiled down:
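Cytotoxicity counter-screen: human HEK293T cells in low-serum (1% FBS) medium receive test chemical, 5 nM to 87.5 uM final, for 24 h; ATP is quantified by luciferase luminescence.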
In general terms: ATP-based viability assays read luminescence as a measure of living cells.

`COCC(C)OCC(C)O` (stereo not drawn): the result in [1], in [2], in [3], in [4], in assay [5] and in [6] was inactive. In addition, the outcome in assay [7] was inactive.
Turning to `CC(O)CO` (stereo not drawn), the molecule was called inactive in [1], in assay [3], in assay [8], in assay [9], in [10] and in assay [11]. Further, the result in [6], in assay [12], in [13], in assay [7] and in assay [14] was inactive. Also, in assay [15], the concentration at half-maximal activity (AC50) was 675000 µM (active).
On to `CCCOc1sc(C(=O)N2CCC(c3cc(CN)ccc3F)CC2)c(C)c1Br`, for which the molecule was called inactive in [1], in assay [3], in assay [5] and in [11]. In addition, the concentration at half-maximal activity (AC50) in [16] was 57.5 µM (active).
On to `CCCCCCCCCCCCc1ccccc1S(=O)(=O)O`, for which the molecule was called inactive in assay [2], in assay [3], in assay [8], in assay [5], in [11] and in assay [6]. Moreover, the molecule was called inactive in assay [7] and in assay [15]. The AC50 in assay [17] was 37.3 µM (active); in [18] it was 33.9 µM (active); in assay [16], 3.26 µM (active).
Take `Cc1oc(-c2ccccc2)nc1CCOc1ccc(C[C@H](Nc2ccccc2C(=O)c2ccccc2)C(=O)O)cc1`: the outcome in [1], in assay [3], in assay [8], in assay [9], in assay [5] and in assay [11] was inactive. Besides, the call in assay [7] was inactive. For the same molecule, the half-maximal activity concentration (AC50) in assay [17] is 27.5 µM (active); in [18], 12.1 µM (active); in [16] it was 5.11 µM (active).
In the case of `O=c1c(-c2ccc(O)cc2)coc2cc(O)ccc12`, the outcome in [3], in assay [9], in assay [5], in [11], in assay [6] and in [7] was inactive. The molecule was classed as inactive in assay [16]. Also, the AC50 was 9.2 µM (active) in assay [17] and 0.393 µM (active) in assay [18].
For the molecule `CCCCC(CC)COC(=O)CCCCC(=O)OCC(CC)CCCC` (stereo not drawn), the call in assay [1], in assay [3], in assay [8], in assay [9], in assay [5] and in [11] was inactive. In addition, the call in [6], in [7] and in assay [16] was inactive.
As for `OCCC(F)(F)C(F)(F)C(F)(F)C(F)(F)C(F)(F)C(F)(F)F`, the call in assay [1], in assay [8], in assay [9], in assay [5], in assay [11] and in assay [7] was inactive. Also, the call in assay [16] was inactive.
Take `Cc1cc(C)c(O)c(C)c1`: the result in [3], in assay [8], in assay [9], in assay [5], in assay [6] and in assay [18] was inactive. For the same molecule, the result in assay [7] was inactive. Moreover, in assay [17], the AC50 was 5.53 µM (active).
